A selection: hits, their analogues and other compounds. The true share with any hit is near 2.5%.
D2 PAM-1 = HTS Assay for Positive Allosteric Modulators of the Human D2 Dopamine Receptor: Primary Screen for Potentiators; HEK293 T-REx D2, calcium flux, EC20 dopamine potentiation; potentiation, % at 10 µM; 340,000 tested, 0.34% active; AID 485347, 2010;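 active = potentiation over 3 SD above the plate norm, cut at about 30% in these data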; also: 0% is about no effect
Target sequence (P14416 whole entry, looked up): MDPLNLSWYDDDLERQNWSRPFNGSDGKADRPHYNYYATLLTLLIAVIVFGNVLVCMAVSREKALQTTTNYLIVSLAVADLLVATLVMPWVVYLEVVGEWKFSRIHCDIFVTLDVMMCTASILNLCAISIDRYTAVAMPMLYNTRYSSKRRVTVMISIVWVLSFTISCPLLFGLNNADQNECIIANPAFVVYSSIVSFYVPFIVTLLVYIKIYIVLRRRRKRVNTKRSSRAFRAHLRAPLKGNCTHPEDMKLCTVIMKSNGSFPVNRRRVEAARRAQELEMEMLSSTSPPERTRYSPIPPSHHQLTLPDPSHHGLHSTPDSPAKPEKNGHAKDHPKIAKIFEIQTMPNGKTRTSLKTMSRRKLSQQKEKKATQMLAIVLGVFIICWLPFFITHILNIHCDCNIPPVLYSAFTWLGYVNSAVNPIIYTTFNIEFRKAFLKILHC
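Potentiation of an EC20 dopamine calcium response measured kinetically over 180 s, after a preceding 180 s compound-only read flagging agonists. Cells: inducible Hek293 Trex D2 line, 4000/well, cultured overnight at 30 C before dye loading.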
D2 PAM-2 = Beta-Arrestin HTS for Positive Allosteric Modulators of the Human D2 Dopamine Receptor: Potentiators | D(2) dopamine receptor (Homo sapiens), P14416 | AID 624464, 2012 | DiscoveRx D2 beta-arrestin cells, luminescence, 90 min; 100% = 57 uM dopamine signal | potentiation, % (concentration not given with the values) | 360,000 tested, 0.23% active; in the data active = potentiation above about 50%; inconclusive = mostly about 30% to 49%
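PathHunter beta-arrestin assay in DiscoveRx D2 cells. Compounds were added with an EC20 of dopamine (50 nM final) for 90 min at 37 deg C. Luminescence was read 1 h after detection reagent, with 57 uM dopamine as the EC100 control.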
Apoferritin bind = qHTS Assay for Identification of Novel General Anesthetics; Potency, µM (highest dose often 77.5 µM), inactives show at the top dose activity change, negative = displacement, most hits filed as inhibitors; AID 485281, 2010; 350,000 tested, 0.074% active; apoferritin/1-aminoanthracene competitive binding, fluorescence; active = well fitted inhibition curve with a large enough effect; inconclusive = small, poorly fitted or top-dose-only effect; inactive = no such curve, though single readings can be large or run the other way; also: potency is read from the fitted curve at half-maximal effect; % is scaled to controls: 0 for no effect and ±100 for the full control effect; nearly all actives have a fitted effect of over 20% in size
Target sequence (P02791 2-175 limits assumed): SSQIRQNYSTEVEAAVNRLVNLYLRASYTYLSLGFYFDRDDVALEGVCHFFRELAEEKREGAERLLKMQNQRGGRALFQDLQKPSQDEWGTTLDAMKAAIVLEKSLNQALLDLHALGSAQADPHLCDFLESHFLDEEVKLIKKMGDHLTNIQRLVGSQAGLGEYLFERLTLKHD
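10 uM apoferritin + 50% sat. 1-AMA, PBS; cpd 10 min RT; Ex380/Em535 endpoint; normalized to free probe vs complex; 4-param Hill fit; propofol titration as pos. ctrl.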
D2 ag-1 = HTS Assay for Allosteric Agonists of the Human D2 Dopamine Receptor: Primary Screen for Agonists; HEK293 T-REx D2 cells, calcium flux agonist mode; D(2) dopamine receptor (Homo sapiens), P14416; 340,000 tested, 0.53% active; activation, % at 2 µM;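 active = activation over 3 SD above normal in the single-dose calcium agonist read, cut at about 30% in these data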; also: 0% is about no effect
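Tetracycline-induced HEK293 T-REx cells with force-coupled D2 receptor, plated overnight at 30 C, loaded with no-wash calcium dye. After a 10 s baseline, compound was pin-added and calcium flux read kinetically for 180 s; calcium rises flagged agonists.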
D2 ag-2 = Beta-Arrestin HTS for Positive Allosteric Modulators of the Human D2 Dopamine Receptor: Agonists; DiscoveRx PathHunter D2 beta-arrestin, luminescence, 90 min; 100% = 57 uM dopamine signal; activation, % (concentration not given with the values); 360,000 tested, 0.084% active; AID 624465, 2012; in the data active = activation above about 40%; inconclusive = between about 15% and that limit
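DiscoveRx PathHunter D2 beta-arrestin cells (2,100/well) attached overnight, then compound-stimulated 90 min at 37 C in HBSS/10 mM HEPES/0.1% Tween-20 buffer; beta-galactosidase complementation read by luminescence after 1 h at ambient temperature. Dopamine 57 uM final (EC100) as control.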
D2 antag = HTS Assay for Allosteric Antagonists of the Human D2 Dopamine Receptor: Primary Screen for Antagonists | D(2) dopamine receptor (Homo sapiens), P14416 | HEK293 TREx D2 cells, calcium flux, dopamine EC80 | inhibition, % at 10 µM | 340,000 tested, 2% active; in the data active = inhibition above about 30%; inactive = below that, where a call was filed; also: 0% is about no effect
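Tetracycline-induced HEK293 TREx cells expressing D2 receptor forced-coupled to calcium signalling, loaded with no-wash calcium dye. Compounds added and calcium flux read 180 s, then dopamine added at EC80 and read a further 180 s.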
Numbers without * were called inactive; ? = inconclusive; . = no result given; ! = not active in a repeat.

SMILES	D2 PAM-1	D2 PAM-2	Apoferritin bind	D2 ag-1	D2 ag-2	D2 antag
OC(COCc1ccco1)CN1CCN(C(c2ccccc2)c2ccccc2)CC1 (configuration not stated)	-26.3	-5.0	-14.2%	-0.1	-0.6	22.4
COc1ccc(-c2nc3c(C)cc(Br)cn3c2Cc2ccccc2)cc1OC	.	0.3	.	.	-2.6	.
CCCC(=O)N(CCN(C(=O)CCC)c1ccccc1)c1ccccc1	31.2*	-8.6	-7.2%	0.9	-0.5	-9.0
CCOC(=O)/C(=C/C=C1\Sc2cc(OCC)c(OCC)cc2N1CC)C(C)=O	-19.5	-6.6	-6.5%	88.1*	1.8	72.2*
O=C(CSc1nnc(-c2ccccc2)c(-c2ccccc2)n1)NCc1ccco1	6.5	-3.4	-8.0%	0.4	-3.2	40.0*
Cc1ccccc1OCC(O)CN1CCCCC1 (configuration not stated)	1.6	-17.1	-2.9%	-0.5	-2.4	4.9
C[C@@H]1C[C@@H]2OC(=O)[C@]3(C)[C@H]2[C@@H](OC3(C)O)[C@]2(C)C(=O)C=C[C@H]12 (some centres not stated)	22.7	-28.6	-6.2%	0.2	0.3	-12.7
C=CC(=O)N1c2ccccc2Sc2ccc(NC(=O)OCC)cc21	.	-14.9	.	.	-7.8	.
CCn1c(SCC(=O)Nc2ccc(C(C)=O)cc2)nc2ccccc21	2.0	-7.4	-7.2%	-0.1	0.8	19.0
O=C(N/N=C/c1cc(Cl)ccc1O)c1ccc(Br)cc1	-26.2	-19.9	-6.1%	0.7	0.9	34.1*
COc1ccc(CC2(CO)CCN(Cc3cnn(-c4ccccc4)c3)CC2)cc1	-3.9	-19.3	-12.7%	0.5	-5.7	-19.5
CCN(CC)CCOC(=O)c1ccc(Cl)cc1Cl	-14.4	-28.9	-6.5%	-0.7	-1.3	32.7*
O=S(=O)(NCCc1nnc2ccc(SCc3cccnc3)nn12)c1ccccc1	31.8*	-5.2	-6.7%	0.1	-2.8	-9.3
CCn1c2ccccc2c2cc(/C=N/NC(=O)c3cccc(C)c3)ccc21	8.3	7.8	-13.3%	0.8	0.7	-11.5
CCNC(=S)N(CCc1c(C)[nH]c2ccc(OC)cc12)Cc1cccnc1	33.0*	5.4	-6.4%	-0.8	0.5	-18.9
CC(=O)Nc1ccc(N2CCCC2)cc1	-15.3	-9.8	-12.1%	0.3	1.0	-13.6
COc1ccc(CC(=O)Nc2ccc(S(=O)(=O)NCC3CCCO3)cc2)cc1 (configuration not stated)	1.7	-6.3	-2.3%	-0.5	0.9	31.8*
Cn1c(=O)cc(OCC(=O)NCCCN2CCN(c3cccc(Cl)c3)CC2)c2ccccc21	-24.0	-10.6	-1.3%	69.3*	7.6	77.2*
CC1=C(C(=O)NCCN2CCN(C)CC2)C2(CCC(C)CC2)OC1=O (configuration not stated)	22.8	-7.3	-6.5%	0.1	-0.9	61.5*
CCN1/C(=C/c2ccc3cc(C)ccc3[n+]2CC)Sc2cc(C)ccc21	5.8	-1.3	-19.0%	15.4	-5.3	34.5*
CN(C)S(=O)(=O)c1cccc(NC(=O)COc2ccccc2C(=O)Nc2ccccc2)c1	.	3.8	.	.	5.4	.
Cc1cc(NS(=O)(=O)c2c(C)[nH]c(=O)[nH]c2=O)ccc1Br	-8.2	-7.8	2.0%	-0.2	-4.5	40.8*
CCCNC(=O)C(=O)Nc1ccc(N(C)C)cc1	-9.8	-0.4	-9.4%	-1.3	-1.0	-11.4
CC1S/C(=N\N=C\c2cccc([N+](=O)[O-])c2)N(C(C)(C)C)C1=O (configuration not stated)	-1.6	-2.3	66.7%	0.7	6.9	-13.7
COc1cc(C)nc(N2CCCC(C(=O)NC3CCC(C)CC3)C2)n1 (configuration not stated)	0.7	-14.6	-5.5%	-0.2	-1.5	14.8
SMILES	D2 PAM-1	D2 PAM-2	Apoferritin bind	D2 ag-1	D2 ag-2	D2 antag
CCOC(=O)C(NC(=O)c1ccccc1)(Nc1cccc(C)n1)C(F)(F)F (configuration not stated)	.	-8.3	-8.1%	0.9	-3.2	2.6
CCOC(=O)N/N=C(\C)c1cccs1	2.5	-7.6	-15.9%	0.4	-2.5	0.9
CC(C)CCNC(=O)C1CCN(c2nnc(-n3cccc3)s2)CC1	8.0	-2.6	-10.6%	0.9	-2.7	-7.2
Cc1ccc(S(=O)(=O)Nc2cccc(C(=O)NCC(c3ccccc3)N(C)C)c2)cc1F (configuration not stated)	-28.2	-4.5	.	0.0	-2.7	79.2*
CCCn1c(N)c(Sc2ccccc2)c(=O)n(CCC)c1=O	-7.7	1.0	-15.1%	-0.1	-0.6	49.0*
CCc1cccc(N=c2c([N+](=O)[O-])nn(-c3ccc(Cl)cc3)n2O)c1	-6.7	86.7*	?	-0.1	10.0	10.4
CC1CCCCN1C(=O)C12CCC(C)(/C(=N/O)C1)C2(C)C (configuration not stated)	-0.1	0.2	-8.5%	0.6	-1.9	34.6*
CC1CC1c1ccc(/C=C(\C#N)C(=O)Nc2ccccc2Cl)o1 (configuration not stated)	.	-8.2	-4.6%	.	1.7	.
CC(=N\O)/C(CN(C)C)=N/O	.	-22.2	-5.8%	.	-3.2	.
COc1cc(COCC(O)CN2CCN(Cc3ccccc3)CC2)cc(OC)c1OC (configuration not stated)	-20.5	-9.0	-14.3%	-0.4	-0.7	6.1
COc1ccc(-c2[nH]c(-c3cccc(OC)c3)nc2SCC(=O)NCc2ccco2)cc1	-20.7	-6.4	-0.4%	-0.6	0.3	39.0*
O=C(Nc1nnc(CCc2ccccc2)s1)c1cccs1	-0.9	-4.0	-8.1%	0.5	-1.6	-2.1
COc1cccc(NC(=O)CN(C)C(=O)c2cccc(NS(=O)(=O)c3ccccc3)c2)c1	-10.2	-2.1	.	-0.3	0.4	31.7*
COC(=O)CCCCC(=O)OC	2.3	-6.3	.	-0.3	0.7	36.5*
COc1ccc(Cc2nnc(Nc3ccccc3)s2)cc1Br	-4.8	-5.9	4.0%	-2.0	2.5	26.0
CC1CCCC(NC(=O)c2cn(C)c3ccc(S(=O)(=O)N4CCCC4)cc3c2=O)C1C (configuration not stated)	1.7	.	-5.1%	0.5	.	30.8*
COc1ccc(C(=S)N2CCCC2)cc1	42.8*	-7.2	-1.3%	-0.2	-0.1	-27.4
COc1ccc(OC)c(C2SCCN2S(C)(=O)=O)c1 (configuration not stated)	-3.2	1.7	-0.8%	0.1	-3.3	-0.8
Cc1c(Cl)cccc1NC(=O)CCCCCN1C(=O)CCC1=O	.	-14.6	0.3%	1.0	-3.0	18.1

Source: PubChem BioAssay (National Center for Advancing Translational Sciences (NCATS))
